Assay results reported in PubChem BioAssay (EPA / NIEHS).
Active and inactive are the calls of the source. The calls were made as follows: active = hit-call score of the fitted dose curve at least 0.9, where 1 is the maximum; inactive = score below 0.9.

Tests used:
Conditions in all cases: mRNA level, 48 h; actives raise or lower the signal
[1] = read-out: Lipoprotein lipase (LPL), LPL (gene 4023); test: LTEA_HepaRG_LPL: Life Technologies and Expression Analysis (LTEA) Assay for Lipoprotein lipase (LPL) using HepaRG (AID 2283515)
Outline: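 Read-out is LPL transcript level by qRT-PCR, normalized to three housekeeping genes and fitted bidirectionally against the DMSO control. Human HepaRG cells received chemicals for 48 h at up to 100 uM.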

[2] = read-out: MicroRNA 122 (MIR122), gene 406906; test: LTEA_HepaRG_MIR122: Life Technologies and Expression Analysis (LTEA) Assay for MicroRNA 122 (MIR122) using HepaRG (AID 2283516); also: the transcript read is the microRNA miR-122
Outline: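 HepaRG, 48 h exposure, 8-pt half-log from 100 uM, 0.5% DMSO; TaqMan qRT-PCR; bidirectional fit vs DMSO.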

[3] = read-out: matrix metalloproteinase-10 (MMP10), MMP10 (gene 4319); test: LTEA_HepaRG_MMP10: Life Technologies and Expression Analysis (LTEA) Assay for matrix metalloproteinase-10 (MMP10) using HepaRG (AID 2283517)
Outline: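 Gain or loss of MMP10 mRNA is fitted relative to the 0.5% DMSO vehicle. The human hepatic line HepaRG receives a 48-hour serum-free exposure, in duplicate, with a maximum concentration of 100 uM.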

MYC, MYC (gene 4609) = test: LTEA_HepaRG_MYC: Life Technologies and Expression Analysis (LTEA) Assay for MYC using HepaRG (AID 2283518)
Outline: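 MYC transcript changes, up or down relative to 0.5% DMSO, from TaqMan qRT-PCR normalized to three housekeeping genes. Human HepaRG cultures received chemicals for 48 h at eight half-log concentrations up to 100 uM, in duplicate.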

[4] = read-out: matrix metalloproteinase-3 (MMP3), MMP3 (gene 4314); test: LTEA_HepaRG_MMP3: Life Technologies and Expression Analysis (LTEA) Assay for matrix metalloproteinase-3 (MMP3) using HepaRG (AID 2283519)
Outline: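 HepaRG, human; 48 h dosing, 8 conc. (max 100 uM, half-log), duplicate, 0.5% DMSO. Readout: MMP3 transcript by Fluidigm TaqMan qRT-PCR, ACTB/GAPDH/POLR2A-normalised. Gain or loss fitted vs DMSO.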

[5] = read-out: Paternally Expressed 10 (PEG10), PEG10 (gene 23089); test: LTEA_HepaRG_PEG10: Life Technologies and Expression Analysis (LTEA) Assay for Paternally Expressed 10 (PEG10) using HepaRG (AID 2283520)
Outline: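 Chemicals tested on HepaRG cells for 48 h, highest concentration 100 uM. PEG10 expression assessed by qRT-PCR relative to DMSO control.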

[6] = read-out: Nuclear factor NF-kappa-B p105 subunit (Homo sapiens) (UniProt P19838); test: LTEA_HepaRG_NFKB1: Life Technologies and Expression Analysis (LTEA) Assay for Nuclear Factor Kappa B Subunit 1 (NFKB1) using HepaRG (AID 2283521)
Outline: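 Differentiated human HepaRG cells in serum-free induction medium with 0.5% DMSO were exposed for 48 h to eight half-log concentrations, top 100 uM, in duplicate. NFKB1 mRNA measured by Fluidigm TaqMan qRT-PCR, normalised to ACTB, GAPDH and POLR2A; bidirectional fit versus DMSO.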

[7] = read-out: Protein phosphatase 2A (PPP2R4), PTPA (gene 5524); test: LTEA_HepaRG_PPP2R4: Life Technologies and Expression Analysis (LTEA) Assay for Protein phosphatase 2A (PPP2R4) using HepaRG (AID 2283522)
Outline: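 Gene-expression endpoint in HepaRG hepatic cells: 48 h treatment across eight half-log concentrations up to 100 uM in 0.5% DMSO. PPP2R4 mRNA by qRT-PCR, normalized to three endogenous control genes.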

[8] = read-out: Phosphatase and tensin (PTEN), PTEN (gene 5728); test: LTEA_HepaRG_PTEN: Life Technologies and Expression Analysis (LTEA) Assay for Phosphatase and tensin (PTEN) using HepaRG (AID 2283523)
Outline: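 Read-out is PTEN transcript level by multiplexed TaqMan qRT-PCR after 48 h chemical treatment of human HepaRG cultures in serum-free induction medium. Concentrations spanned 100 uM downward in half-log steps, 0.5% DMSO throughout; activity fitted in both directions against vehicle.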

[9] = read-out: solute carrier (SLC22A1), SLC22A1 (gene 6580); test: LTEA_HepaRG_SLC22A1: Life Technologies and Expression Analysis (LTEA) Assay for solute carrier (SLC22A1) using HepaRG (AID 2283524)
Outline: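 HepaRG (human liver line), 48 h dosing in serum-free induction medium; 8 conc., half-log down from 100 uM, 0.5% DMSO vehicle, duplicates. Endpoint: SLC22A1 mRNA, qRT-PCR, housekeeping-normalized; gain/loss fit vs DMSO.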

[10] = read-out: Pyruvate Dehydrogenase Kinase 4 (PDK4), PDK4 (gene 5166); test: LTEA_HepaRG_PDK4: Life Technologies and Expression Analysis (LTEA) Assay for Pyruvate Dehydrogenase Kinase 4 (PDK4) using HepaRG (AID 2283525)
Outline: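 In this multiplexed human HepaRG expression assay, cells are treated 48 h with test chemicals across an eight-point range starting at 100 uM. PDK4 mRNA changes, normalized to ACTB/GAPDH/POLR2A, are fitted in both directions relative to vehicle.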

[11] = read-out: NAD(P)H dehydrogenase [quinone] 1 (NQO1), NQO1 (gene 1728); test: LTEA_HepaRG_NQO1: Life Technologies and Expression Analysis (LTEA) Assay for NAD(P)H dehydrogenase [quinone] 1 (NQO1) using HepaRG (AID 2283526)
Outline: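 Human HepaRG hepatic cells received chemicals for 48 h in serum-free induction medium with 0.5% DMSO, up to 100 uM. Expression was assessed by TaqMan qRT-PCR against housekeeping controls and fitted bidirectionally against DMSO.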

[12] = read-out: Nuclear factor erythroid 2-related factor 2 (Homo sapiens) (UniProt Q16236); test: LTEA_HepaRG_NFE2L2: Life Technologies and Expression Analysis (LTEA) Assay for Nuclear factor erythroid 2-related factor 2 (NFE2L2) Transcription Factor using HepaRG (AID 2283527);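 also: TaqMan qRT-PCR transcript level normalised to ACTB GAPDH and POLR2A housekeeping genes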
Outline: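 Transcript level of NFE2L2 is the read-out, measured by microfluidic TaqMan qRT-PCR and normalized to three housekeeping genes. Human HepaRG cultures received test chemical for 48 h at up to 100 uM in half-log steps. Gain or loss of signal is fitted relative to 0.5% DMSO.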

[13] = read-out: succinate dehydrogenase complex iron sulfur subunit B (SDHB), SDHB (gene 6390); test: LTEA_HepaRG_SDHB: Life Technologies and Expression Analysis (LTEA) Assay for succinate dehydrogenase complex iron sulfur subunit B (SDHB) using HepaRG (AID 2283528)
Outline: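 HepaRG cells (~100,000/well, plated 48 h) exposed in duplicate for 48 h in serum-free induction medium to 8-point half-log series from 100 uM in 0.5% DMSO; mRNA by qRT-PCR normalised to ACTB, GAPDH, POLR2A; bidirectional fit versus DMSO.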

[14] = read-out: Signal transducer and activator of transcription 3 (Homo sapiens) (UniProt P40763); test: LTEA_HepaRG_STAT3: Life Technologies and Expression Analysis (LTEA) Assay for Signal transducer and activator of transcription (STAT3) using HepaRG (AID 2283529)
Outline: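 Read-out is STAT3 mRNA level by qRT-PCR, normalized to three housekeeping genes, in human HepaRG liver cells treated for 48 h. Concentrations ran from 100 uM downward in half-log steps; curves were fitted for gain or loss relative to 0.5% DMSO.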

[15] = read-out: solute carrier (SLCO1B1), SLCO1B1 (gene 10599); test: LTEA_HepaRG_SLCO1B1: Life Technologies and Expression Analysis (LTEA) Assay for solute carrier (SLCO1B1) using HepaRG (AID 2283530)
Outline: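 SLCO1B1 transcript levels were quantified by TaqMan qRT-PCR using three housekeeping genes for normalization. This followed 48 h chemical exposure (100 uM top, half-log, 8 points, 0.5% DMSO) of HepaRG liver cells, with gain or loss fitted relative to DMSO.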

[16] = read-out: Transforming Growth Factor (TGFA), TGFA (gene 7039); test: LTEA_HepaRG_TGFA: Life Technologies and Expression Analysis (LTEA) Assay for Transforming Growth Factor (TGFA) using HepaRG (AID 2283532)
Outline: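 HepaRG (human liver line), 48 h exposure, 8 conc. half-log down from 100 uM, 0.5% DMSO vehicle, duplicates; serum-free induction medium. TGFA mRNA by TaqMan qRT-PCR, ACTB/GAPDH/POLR2A normalization; gain/loss fit vs DMSO.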

[17] = read-out: Transforming Growth Factor (TGFB1), TGFB1 (gene 7040); test: LTEA_HepaRG_TGFB1: Life Technologies and Expression Analysis (LTEA) Assay for Transforming Growth Factor (TGFB1) Transporter using HepaRG (AID 2283533)
Outline: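 TGFB1 transcript measured by qRT-PCR with normalisation to three housekeeping genes (ACTB, GAPDH, POLR2A); human HepaRG line treated in duplicate for 48 hr with an 8-point series topping at 100 uM, 0.5% DMSO vehicle, bidirectionally fitted.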

TIMP1, TIMP1 (gene 7076) = test: LTEA_HepaRG_TIMP1: Life Technologies and Expression Analysis (LTEA) Assay for TIMP1 using HepaRG (AID 2283534);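 also: TaqMan qRT-PCR signal normalized to ACTB GAPDH and POLR2A housekeeping genes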
Outline: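 Bidirectional change in TIMP1 transcript versus 0.5% DMSO, measured by TaqMan qRT-PCR with three housekeeping genes for normalization. HepaRG human liver cells dosed 48 h in duplicate, top concentration 100 uM with half-log dilutions.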

[18] = read-out: sulfotransferase 2A1 (SULT2A1), SULT2A1 (gene 6822); test: LTEA_HepaRG_SULT2A1: Life Technologies and Expression Analysis (LTEA) Assay for sulfotransferase 2A1 (SULT2A1) using HepaRG (AID 2283531)
Outline: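 Expression change of SULT2A1, by qRT-PCR with three housekeeping-gene normalization, was scored bidirectionally versus DMSO. Cells: differentiated HepaRG, dosed in duplicate for 48 h across 8 points, highest 100 µM, half-log dilution, 0.5% DMSO.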

Measured: outcome

Signal transducer and activator of transcription 3 (Homo sapiens), sequence (P40763 whole entry, looked up): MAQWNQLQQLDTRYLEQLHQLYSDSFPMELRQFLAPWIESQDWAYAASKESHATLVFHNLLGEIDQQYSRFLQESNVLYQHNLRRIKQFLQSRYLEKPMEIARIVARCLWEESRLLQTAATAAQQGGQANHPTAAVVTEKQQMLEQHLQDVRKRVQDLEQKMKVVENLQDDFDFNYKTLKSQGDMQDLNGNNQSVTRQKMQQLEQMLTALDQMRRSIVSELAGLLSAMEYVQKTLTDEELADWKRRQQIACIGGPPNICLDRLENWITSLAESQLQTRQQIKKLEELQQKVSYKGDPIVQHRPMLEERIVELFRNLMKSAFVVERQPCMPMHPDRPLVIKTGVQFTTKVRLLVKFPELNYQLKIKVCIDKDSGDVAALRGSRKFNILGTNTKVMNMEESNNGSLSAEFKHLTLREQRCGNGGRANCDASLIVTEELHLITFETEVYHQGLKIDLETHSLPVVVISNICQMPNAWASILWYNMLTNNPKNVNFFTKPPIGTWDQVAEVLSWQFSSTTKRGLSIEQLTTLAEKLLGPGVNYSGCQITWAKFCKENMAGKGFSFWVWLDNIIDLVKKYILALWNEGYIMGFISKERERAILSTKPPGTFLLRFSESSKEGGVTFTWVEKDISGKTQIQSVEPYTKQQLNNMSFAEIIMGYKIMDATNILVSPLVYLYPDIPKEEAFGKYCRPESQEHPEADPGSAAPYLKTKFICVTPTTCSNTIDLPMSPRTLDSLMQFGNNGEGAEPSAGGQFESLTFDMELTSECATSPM
Nuclear factor NF-kappa-B p105 subunit (Homo sapiens), sequence (P19838 whole entry, looked up): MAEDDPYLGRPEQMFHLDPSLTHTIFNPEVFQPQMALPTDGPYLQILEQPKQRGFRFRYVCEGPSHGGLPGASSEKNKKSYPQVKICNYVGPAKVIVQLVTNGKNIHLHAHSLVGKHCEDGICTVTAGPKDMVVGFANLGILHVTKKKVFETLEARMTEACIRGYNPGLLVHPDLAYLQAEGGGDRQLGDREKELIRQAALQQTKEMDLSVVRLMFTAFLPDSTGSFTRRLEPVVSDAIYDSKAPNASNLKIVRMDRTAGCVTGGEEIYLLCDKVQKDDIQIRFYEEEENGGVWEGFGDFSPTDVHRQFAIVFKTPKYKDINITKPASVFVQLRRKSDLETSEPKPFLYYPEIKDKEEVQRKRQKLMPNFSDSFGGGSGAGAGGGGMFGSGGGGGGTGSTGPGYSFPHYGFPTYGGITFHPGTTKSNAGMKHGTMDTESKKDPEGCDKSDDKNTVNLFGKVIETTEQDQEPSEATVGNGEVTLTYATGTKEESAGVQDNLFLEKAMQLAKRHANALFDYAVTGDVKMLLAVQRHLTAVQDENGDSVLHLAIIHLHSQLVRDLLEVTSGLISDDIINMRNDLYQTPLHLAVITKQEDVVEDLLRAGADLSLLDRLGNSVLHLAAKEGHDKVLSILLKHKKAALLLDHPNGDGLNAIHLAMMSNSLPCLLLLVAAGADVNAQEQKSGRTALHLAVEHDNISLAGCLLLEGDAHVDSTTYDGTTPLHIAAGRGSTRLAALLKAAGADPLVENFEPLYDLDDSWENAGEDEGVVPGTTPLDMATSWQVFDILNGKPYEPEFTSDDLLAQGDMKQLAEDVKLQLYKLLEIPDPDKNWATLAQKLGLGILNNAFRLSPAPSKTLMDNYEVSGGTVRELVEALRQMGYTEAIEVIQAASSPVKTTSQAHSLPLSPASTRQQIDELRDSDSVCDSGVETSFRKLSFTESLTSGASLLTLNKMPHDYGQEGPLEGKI
Nuclear factor erythroid 2-related factor 2 (Homo sapiens), sequence (Q16236 whole entry, looked up): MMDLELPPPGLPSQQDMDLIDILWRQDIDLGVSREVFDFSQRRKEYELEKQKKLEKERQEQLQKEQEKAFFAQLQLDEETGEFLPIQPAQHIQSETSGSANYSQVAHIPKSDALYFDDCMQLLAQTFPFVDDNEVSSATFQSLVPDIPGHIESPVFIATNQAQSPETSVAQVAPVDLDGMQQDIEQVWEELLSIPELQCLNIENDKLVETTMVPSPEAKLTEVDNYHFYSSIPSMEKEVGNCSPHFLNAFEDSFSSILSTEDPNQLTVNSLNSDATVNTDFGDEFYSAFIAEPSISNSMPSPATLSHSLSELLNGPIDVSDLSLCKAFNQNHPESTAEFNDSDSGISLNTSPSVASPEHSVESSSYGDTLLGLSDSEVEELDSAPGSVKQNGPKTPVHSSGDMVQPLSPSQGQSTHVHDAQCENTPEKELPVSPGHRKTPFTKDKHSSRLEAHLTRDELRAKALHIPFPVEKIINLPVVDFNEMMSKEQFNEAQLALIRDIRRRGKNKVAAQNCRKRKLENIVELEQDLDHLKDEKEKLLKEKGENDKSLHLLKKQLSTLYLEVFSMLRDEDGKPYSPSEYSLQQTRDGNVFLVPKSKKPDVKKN

Cc1cn([C@H]2C[C@H](N=[N+]=[N-])[C@@H](CO)O2)c(=O)[nH]c1=O
not listed: [18]
inactive: all other assays above

CN1C(=O)CC[C@H]1c1cccnc1
inactive: all assays above

CCCCCCCCOc1ccc(C(=O)c2ccccc2)c(O)c1
not listed: [18]
inactive: all other assays above
